Tau ThT inhib: blocks human tau fibril formation measured by thioflavin T. hit rate 2.1% among 270,000. AID 1460. Potency, µM (series often up to 57.4 µM), for the others: at the top dose activity, negative = inhibition, most hits filed as inhibitors. recombinant tau K18 P301L, heparin-induced fibrillization, ThT fluorescence; also: nearly all actives have a fitted effect of over 55% in size
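In this qHTS, human K18 P301L tau is incubated with compound and heparin for 6 hr at 37 C, and Thioflavin T fluorescence then reports fibril load.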
Sfp PPTase inh: Sfp phosphopantetheinyl transferase inhibition; Q9F4F7; Biochemical Sfp PPTase activity, qHTS; Potency, µM, without a hit: largest response in the series, negative = inhibition, usual class: inhibitors; hit rate 3.5% among 310,000; AID 1490;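 also: the enzyme is Sfp with the accession as filed and its product quenches rhodamine fluorescence; 0% = enzyme reaction without inhibitor and -100% = no enzyme wells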
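Step 1, compound plus 15 nM Sfp-PPTase, 15 min, room temperature. Step 2, add rhodamine-CoA (5 uM) and BHQ-2-YbbR (12.5 uM). Step 3, read 525/598 nm fluorescence at 0 and 30 min.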
PLK1 PBD block: inhibitors of human PLK1 polo-box domain binding | P53350 | Plk1 PBD binding of FITC phosphopeptide, fluorescence polarization | Potency, µM, without a hit: max response, negative = inhibition, actives largely listed as inhibitors | hit rate 2.8% among 360,000 | AID 720504; also: series mostly up to about 57 µM; nearly all actives have a fitted effect of over 65% in size
Target sequence (P53350 whole entry, looked up, the tested form may be a part): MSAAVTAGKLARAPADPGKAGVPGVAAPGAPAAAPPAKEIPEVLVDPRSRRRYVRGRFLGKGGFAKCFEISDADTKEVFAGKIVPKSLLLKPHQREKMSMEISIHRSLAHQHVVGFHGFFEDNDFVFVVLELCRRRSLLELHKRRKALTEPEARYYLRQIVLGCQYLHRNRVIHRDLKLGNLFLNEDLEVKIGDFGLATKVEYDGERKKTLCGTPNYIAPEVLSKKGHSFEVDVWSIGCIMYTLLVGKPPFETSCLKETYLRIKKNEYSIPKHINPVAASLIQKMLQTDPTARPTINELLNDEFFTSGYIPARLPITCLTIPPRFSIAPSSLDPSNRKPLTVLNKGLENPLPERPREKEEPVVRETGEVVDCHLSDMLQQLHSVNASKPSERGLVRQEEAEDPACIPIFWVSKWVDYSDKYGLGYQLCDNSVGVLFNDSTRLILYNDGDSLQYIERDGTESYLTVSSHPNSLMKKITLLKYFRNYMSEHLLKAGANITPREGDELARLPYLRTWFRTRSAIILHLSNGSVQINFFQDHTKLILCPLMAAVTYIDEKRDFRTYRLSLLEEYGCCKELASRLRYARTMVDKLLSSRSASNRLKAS
Tau fluor counter: counter-screen for tau fibril formation inhibitors | tau K18 P301L (four-repeat tau fragment) Alexa594 fluorescence, heparin fibrillization | Potency, µM (titrated, usually from 57.7 µM), without a hit: top-dose activity change, negative = decrease | hit rate 0.93% among 280,000; also: nearly all actives have a fitted effect of over 55% in size
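Human K18 P301L tau (15 uM unlabeled plus 0.24 uM Alexa 594-labeled, final) in 100 mM sodium acetate pH 7 was mixed with compound and 20 uM heparin and incubated 6 hr at 37 C.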
Tau FP inhib: tau fibrillization inhibition (FP); P10636; K18 P301L tau heparin fibrillization, Alexa594 FP, 6 h; Potency, µM (series often up to 57.7 µM), for inactives: at the top dose activity, negative = inhibition, usual class: inhibitors; hit rate 0.39% among 280,000; AID 1468; also: nearly all actives have a fitted effect of over 55% in size
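Steps: dispense K18 P301L tau (15 uM plus 0.24 uM Alexa 594 tracer, final) in pH 7 sodium acetate; add compound; add heparin (20 uM final); incubate 6 hr, 37 C; add ThT (30 uM final); after 1 hr ambient, read FP.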
VDR inhibitor: inhibitors of human vitamin D receptor | Potency, µM, without a hit: max response, negative = inhibition, actives largely listed as inhibitors | hit rate 0.93% among 400,000 | P11473 | VDR-SRC2-3 peptide fluorescence polarization, 2 h
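Signal is fluorescence polarization, reporting how far test compounds block the interaction of VDR with the SRC2-3 coregulator peptide after a 2 h room-temperature incubation.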
* hit, by the source's call; ? = inconclusive; . = no result shown; [ ] = dose if it differs, or a comment. Rows were chosen to be rich in hits. Some 6% of all compounds tested hit in one or more screens of this group. Calls follow the shape of the dose curve; as a rule, active = well fitted curve in the direction sought with a large enough effect; inconclusive = small, poorly fitted or top-dose-only effect, or another doubt; inactive = no such curve, though single readings can be large; an effect the other way counts as inactive or inconclusive. Unless noted, % is scaled to controls: 0 for no effect and ±100 for the full control effect; potency is read from the fitted curve at half-maximal effect.

SMILES | Tau ThT inhib | Sfp PPTase inh | PLK1 PBD block | Tau fluor counter | Tau FP inhib | VDR inhibitor
CCN1c2ccccc2-c2nc(SCC(=O)Nc3c(C)cc(C)cc3C)ncc2S1(=O)=O | -1% | . | . | -13% | -12% | 7%
Cc1ccc(S(=O)(=O)n2nc(OC(=O)c3c(-c4ccccc4Cl)noc3C)cc2N)cc1 | ? | 16% | 2.7µM* | ? | -15% | -21%
CC1=C(C#N)C(NC(=O)c2ccccc2)(C(F)(F)F)C(=O)N1 (centres undefined) | -10% | . | . | -11% | 3% | -10%
COc1ccccc1NC(=O)Cc1nnc(SCC(=O)Nc2ccccc2F)n1C | -7% | 10% | 12µM* | -10% | -19% | ?
COC(=O)CCCCCCCCC(O)CN(C)C (centres undefined) | -1% | 10% | 27µM* | 0% | 2% | ?
CC(=O)Oc1ccc2c(c1OC(C)=O)OCC1(O)Cc3c(cc(OC(C)=O)c(OC(C)=O)c3OC(C)=O)C21 (centres undefined) | ? | -1% | . | ? | -12% | -8%
CCN(c1ccccc1)S(=O)(=O)c1cc(C(=O)Nc2ccc(F)c(F)c2)ccc1F | 8% | 17% | -2% | ? | 14µM* | -18%
CCCCN(C)C(=O)C1CCCN(c2ncnc3onc(-c4ccc(F)cc4)c23)C1 (centres undefined) | -5% | . | . | -16% | -5% | 3%
N#Cc1c2ccc(O)cc2n2ccccc12 | -12% | -5% | ? | ? | 13% | -7%
S=c1nccc(-c2ccc(Cl)cc2)[nH]1 | ? | -11% | 1.5µM* | -23% | ? | ?
CC1=C(C(=O)N(C(C)C)C(C)C)CC(CC(=O)NC2CCCC2)C(=O)N1Cc1ccc(F)cc1 (centres undefined) | . | . | -6% | . | . | .
O=C(Nc1ccccc1)c1cc(-c2ccccc2Cl)no1 | -13% | -13% | 3.8µM* | -18% | -2% | ?
COC(=O)N1CCC2(CCCN(Cc3nccs3)C2)CC1 | . | -9% | . | . | . | 5%
Cc1nn(C)c(C)c1S(=O)(=O)N1CCCC(C(=O)N2CCN(c3ccc(Cl)cc3)CC2)C1 (centres undefined) | -6% | 12% | 3.4µM* | -8% | 5% | -18%
Cc1c(Cl)cccc1NC(=O)Nc1ccc2snnc2c1 | ? | . | . | 10µM*[quencher] | 18µM* | 26%
CC(C)Oc1ccc(CNC(=O)CCCn2c(=O)c3cccn3c3ccccc32)cc1 | ? | . | . | 0% | 2% | -13%
CC(C)(c1cc(Br)c(O)c(Br)c1)c1cc(Br)c(O)c(Br)c1 | . | . | 27µM* | . | . | -10%
COc1ccccc1CNC(=S)Nc1ccc2nc(N3CCN(C)CC3)cc(C)c2c1 | ? | 56µM* | -5% | 20µM*[quencher] | ? | 7%
COc1cc2c(cc1OC)C(COc1ccccc1OC)N(C(=O)c1ccccc1OC)CC2 (centres undefined) | -5% | . | . | -3% | 2% | 0%
Cc1cc(C)c2c(c1)C1C=CCC1C(c1ccc(S(=O)(=O)N3CCOCC3)cc1)N2 (centres undefined) | -1% | 40µM* | 3% | -3% | 5% | 11%
CC(=O)c1cccc(OCC(=O)N(C)CC(=O)Nc2ccc(F)cc2)c1 | 0% | 20% | 30µM* | 2% | 3% | -26%
Cc1cc(C)cc(N2C(=O)CN(Cc3ccccc3)C2=S)c1 | . | 1% | 24µM* | . | . | -26%
Cc1ccc(NC(=O)c2cnc(N3CCN(c4ccccn4)CC3)c3ccccc23)c(Br)c1 | ? | -15% | 24µM* | -18% | 10% | 1%
COc1ccccc1NC(=O)CCCCC(=O)Nc1ccccc1OC | . | 12% | -9% | . | . | -13%
Oc1ccc(Cl)cc1N=Cc1sc2ccccc2c1Cl | -18% | -21% | -12% | -12% | -6% | -4%
SMILES | Tau ThT inhib | Sfp PPTase inh | PLK1 PBD block | Tau fluor counter | Tau FP inhib | VDR inhibitor
CC(=O)N1CCCC1c1nc2ccccc2n1Cc1c(F)cccc1Cl (centres undefined) | 0% | . | . | 0% | 5% | 8%
O=C(CSc1nnc(-c2ccncc2)n1Cc1ccco1)Nc1ccccc1Cl | -8% | 45µM* | -3% | -2% | 4% | 11%
Cc1nc(N)sc1N=Nc1ccc(F)cc1 | 8.9µM* | -28% | -3% | ? | 11% | 29%
CC1CCC2C(=O)N3C(CCC(C)[C@@H]3c3ccc(Br)cc3)C(=O)N2C1c1ccc(Br)cc1 (some centres undefined) | -8%[11.5 µM] | -6% | . | -5%[11.6 µM] | 7%[11.6 µM] | .
Cc1ccc(NC(=O)CCS(=O)(=O)c2ccc3c(c2)oc(=O)n3C)c(Br)c1 | -10% | . | . | -13% | -6% | 5%
COCc1c(C(=O)OC)nnn1-c1ccc(C(F)(F)F)cc1[N+](=O)[O-] | 6% | 26% | 27µM* | 2% | 2% | -1%
COc1ccc(C=O)cc1COc1ccccc1F | -10% | 4% | -6% | -11% | -5% | -11%
Cc1nnc(NC(=O)CSc2ccc(-c3ccccn3)nn2)s1 | ? | ? | . | -14% | -15% | .
Oc1c(Br)cc(/C=N/n2c(-c3ccccc3)n[nH]c2=S)c(O)c1Br | . | -13% | 6.7µM* | . | . | ?
Cc1cc(/C=C/c2ccc3cc(N(C)C)ccc3[n+]2C)c(C)n1-c1ccccc1 | . | -27% | . | . | -13% | .
COc1ccccc1CCc1nnc(CCC(=O)NC(C)Cc2cccc(C)n2)o1 (centres undefined) | -11% | 20% | 24µM* | -13% | 2% | -26%
CC(=O)Nc1ccc(-c2csc(Nc3cc(C)ccn3)n2)cc1 | 7.1µM* | -22% | -9% | 16µM*[quencher] | 8% | 3%
Cc1cc(Cl)ccc1OCCCC(=O)N1CCCCC1 | -16% | 79µM* | -7% | -10% | 10% | 0%
CCc1nc2ccc(C(=O)Nc3cccc(NS(C)(=O)=O)c3)cn2c1N(C)C(=O)c1cccc(OC)c1 | . | . | -3% | . | . | .
Cc1cccc(-n2c(O)c(C=Nc3ccccc3-c3n[nH]c(=S)[nH]c3=O)c3ccccc3c2=O)n1 | ? | -3% | 27µM* | -15% | -4% | -21%
FC(F)(F)Oc1ccccc1C(c1nnnn1-c1ccc2c(c1)OCCO2)N1CCN(C/C=C/c2ccccc2)CC1 (centres undefined) | . | . | 2% | . | . | .
CCc1nc2ccc(C(=O)NCCCN3CCCC3=O)cn2c1N(CC)C(=O)NCCc1ccccc1 | . | . | -11% | . | . | .
CCOC(=O)c1c(N)sc2c(OCC)c(Br)ccc12 | ? | 24% | -3% | 25µM*[quencher] | -1% | 8%
CC(=O)NC(CC(=O)N(C)C1CCCCC1)c1ccccc1 (centres undefined) | . | 13% | -16% | . | . | 9%
O=C(O)COc1ccc(S(=O)(=O)N2CCCC2)cc1 | . | 24% | 1% | . | . | 3%
